The record followed here is paper PMC8384837, “Expanding the binding specificity for RNA recognition by a PUF domain”.

Holding throughout (experiment): yeast three-hybrid, YBZ-1, SC-Leu-His + 0.5 mM 3-AT, 4 days
What all share (conditions): tags: N-Gal4 AD-HA kept; label: inside an RPR1-promoter hybrid RNA with tandem MS2 sites; ssRNA

The target in one assay is PUM1 PUF domain R5-KAT (Homo sapiens, UniProt Q14671 828-1176, C1007K;R1008A;Q1011T). The method in brief:
(§1)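 Repeat regions from input (SC-Leu) and selection (SC-Leu-His + 0.5 mM 3-AT) plates were PCR-amplified and Illumina-sequenced after four days of growth. The cells were strain YBZ-1 with a LexA–MS2 coat fusion and a HIS3 reporter, co-expressing Pumilio-1 PUF domain libraries and matching RNA elements from a centromeric plasmid. The interaction score is the log change in variant frequency from input to selection, taken in log2 with a pseudocount of 1 for absent variants.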

The target in a further assay is PUM1 PUF domain R5-RMV (Homo sapiens, UniProt Q14671 828-1176, C1007R;R1008M;Q1011V). In short, it runs like this:
as §1

Another assay has as its target PUM1 PUF domain R5-CKR (Homo sapiens, UniProt Q14671 828-1176, R1008K;Q1011R). The method in brief:
as §1

For the next assay, the target named is PUM1 PUF domain R7-ERG (Homo sapiens, UniProt Q14671 828-1176, S1079E;N1080R;E1083G). In short, it runs like this: as §1
The target in a further assay is PUM1 PUF domain R7-KQC (Homo sapiens, UniProt Q14671 828-1176, S1079K;N1080Q;E1083C). In short, it runs like this: as §1
Another assay addresses PUM1 PUF domain R3-MPR (Homo sapiens, UniProt Q14671 828-1176, C935M;R936P;Q939R). In short, it runs like this:
as §1

The target of the next assay is PUM1 PUF domain R4-NRS (Homo sapiens, UniProt Q14671 828-1176, H972R;Q975S). The method in brief: as §1
Another assay deals with PUM1 PUF domain R4-MPC (Homo sapiens, UniProt Q14671 828-1176, N971M;H972P;Q975C). The method in brief:
as §1

Another assay concerns the target PUM1 PUF domain R4-WST (Homo sapiens, UniProt Q14671 828-1176, N971W;H972S;Q975T). The method in brief: as §1
Another assay has as its target PUM1 PUF domain R4-PFF (Homo sapiens, UniProt Q14671 828-1176, N971P;H972F;Q975F). In short, it runs like this:
as §1

The target in another assay is T1, PUM1 PUF domain R6-RWA (Homo sapiens, UniProt Q14671 828-1176, N1043R;Y1044W;Q1047A).
T1 sequence: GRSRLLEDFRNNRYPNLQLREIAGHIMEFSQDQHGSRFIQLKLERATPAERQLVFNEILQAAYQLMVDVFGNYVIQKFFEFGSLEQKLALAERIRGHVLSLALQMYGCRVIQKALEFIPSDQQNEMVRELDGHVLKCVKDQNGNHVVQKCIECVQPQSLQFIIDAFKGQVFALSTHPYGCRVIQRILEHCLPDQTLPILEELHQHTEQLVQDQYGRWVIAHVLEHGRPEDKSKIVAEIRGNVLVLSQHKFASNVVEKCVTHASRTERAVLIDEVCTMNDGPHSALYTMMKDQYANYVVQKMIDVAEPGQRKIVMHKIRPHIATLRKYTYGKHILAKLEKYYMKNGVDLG
In short, it runs like this:
as §1

In a further assay the target is PUM1 PUF domain R5-PRH (Homo sapiens, UniProt Q14671 828-1176, C1007P;Q1011H). In short, it runs like this: as §1
The target of another assay is PUM1 PUF domain R5-GHL (Homo sapiens, UniProt Q14671 828-1176, C1007G;R1008H;Q1011L). The method in brief: as §1
Another assay deals with PUM1 PUF domain R2-LWH (Homo sapiens, UniProt Q14671 828-1176, N899L;Y900W;Q903H). In short, it runs like this: as §1
Another assay deals with PUM1 PUF domain R1-NSR (Homo sapiens, UniProt Q14671 828-1176, S863N;R864S;Q867R). The method in brief: as §1
In another assay the target is PUM1 PUF domain R1-GMK (Homo sapiens, UniProt Q14671 828-1176, S863G;R864M;Q867K). In short, it runs like this: as §1
The target of another assay is PUM1 PUF domain R1-RTT (Homo sapiens, UniProt Q14671 828-1176, S863R;R864T;Q867T). In short, it runs like this:
as §1

The target in the next assay is PUM1 PUF domain R8-RFW (Homo sapiens, UniProt Q14671 828-1176, N1122R;Y1123F;Q1126W). The method in brief: as §1
The next assay has as its target PUM1 PUF domain R8-QFK (Homo sapiens, UniProt Q14671 828-1176, N1122Q;Y1123F;Q1126K). The method in brief: as §1
The target of another assay is PUM1 PUF domain R4-VNC (Homo sapiens, UniProt Q14671 828-1176, N971V;H972N;Q975C). In short, it runs like this: as §1

PUM1 PUF domain R4-PFF, sequence (Q14671 828-1176 N971P/H972F/Q975F): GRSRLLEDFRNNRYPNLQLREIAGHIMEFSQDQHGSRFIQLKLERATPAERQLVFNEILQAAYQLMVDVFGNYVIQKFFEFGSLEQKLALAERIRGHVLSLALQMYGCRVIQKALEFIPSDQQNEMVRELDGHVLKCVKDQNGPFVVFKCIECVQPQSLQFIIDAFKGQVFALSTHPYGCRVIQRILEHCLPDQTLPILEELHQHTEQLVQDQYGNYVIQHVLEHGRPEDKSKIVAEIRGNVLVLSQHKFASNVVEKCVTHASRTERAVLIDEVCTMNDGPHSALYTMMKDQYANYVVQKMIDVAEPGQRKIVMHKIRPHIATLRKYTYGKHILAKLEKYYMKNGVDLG
PUM1 PUF domain R5-GHL, sequence (Q14671 828-1176 C1007G/R1008H/Q1011L): as the sequence (Q14671 828-1176 N971P/H972F/Q975F) above, with P144N, F145H, F148Q, C180G, R181H, Q184L counted along it
PUM1 PUF domain R4-WST, sequence (Q14671 828-1176 N971W/H972S/Q975T): as the sequence (Q14671 828-1176 N971P/H972F/Q975F) above, with P144W, F145S, F148T counted along it
PUM1 PUF domain R8-RFW, sequence (Q14671 828-1176 N1122R/Y1123F/Q1126W): as the sequence (Q14671 828-1176 N971P/H972F/Q975F) above, with P144N, F145H, F148Q, N295R, Y296F, Q299W counted along it
PUM1 PUF domain R2-LWH, sequence (Q14671 828-1176 N899L/Y900W/Q903H): as the sequence (Q14671 828-1176 N971P/H972F/Q975F) above, with N72L, Y73W, Q76H, P144N, F145H, F148Q counted along it
PUM1 PUF domain R7-KQC, sequence (Q14671 828-1176 S1079K/N1080Q/E1083C): as the sequence (Q14671 828-1176 N971P/H972F/Q975F) above, with P144N, F145H, F148Q, S252K, N253Q, E256C counted along it
PUM1 PUF domain R1-RTT, sequence (Q14671 828-1176 S863R/R864T/Q867T): as the sequence (Q14671 828-1176 N971P/H972F/Q975F) above, with S36R, R37T, Q40T, P144N, F145H, F148Q counted along it
PUM1 PUF domain R8-QFK, sequence (Q14671 828-1176 N1122Q/Y1123F/Q1126K): as the sequence (Q14671 828-1176 N971P/H972F/Q975F) above, with P144N, F145H, F148Q, N295Q, Y296F, Q299K counted along it
PUM1 PUF domain R4-MPC, sequence (Q14671 828-1176 N971M/H972P/Q975C): as the sequence (Q14671 828-1176 N971P/H972F/Q975F) above, with P144M, F145P, F148C counted along it
PUM1 PUF domain R4-NRS, sequence (Q14671 828-1176 H972R/Q975S): as the sequence (Q14671 828-1176 N971P/H972F/Q975F) above, with P144N, F145R, F148S counted along it

With “GGCUAGAACUAGUGGAUCCCCCGGCGCCCGGCGGCUCGAGCCCGGGUAAGUGUCAAUAGUCUGCAUGCCGCCGGGCGCCAUGCCUGCAGGUCGACUCUAGAAAACAUG”, the results for the binding signal with PUM1 PUF domain R5-KAT, with PUM1 PUF domain R5-RMV and with PUM1 PUF domain R5-CKR were 3.96 log2 enrichment (interaction score), 3.48 log2 enrichment (interaction score) and 5.95 log2 enrichment (interaction score), respectively.
For the sequence “GGCUAGAACUAGUGGAUCCCCCGGCGCCCGGCGGCUCGAGCCCGGGUAAGUCUAAAUAGUCUGCAUGCCGCCGGGCGCCAUGCCUGCAGGUCGACUCUAGAAAACAUG”, the results for the binding signal with PUM1 PUF domain R7-ERG and with PUM1 PUF domain R7-KQC were 2.98 log2 enrichment (interaction score) and 2.83 log2 enrichment (interaction score), respectively.
For “GGCUAGAACUAGUGGAUCCCCCGGCGCCCGGCGGCUCGAGCCCGGGUAAGUGUAAUUAGUCUGCAUGCCGCCGGGCGCCAUGCCUGCAGGUCGACUCUAGAAAACAUG”, in the assay with PUM1 PUF domain R3-MPR, the binding signal was 2.67 log2 enrichment (interaction score).
Take “GGCUAGAACUAGUGGAUCCCCCGGCGCCCGGCGGCUCGAGCCCGGGUAAGUGUAUAUAGUCUGCAUGCCGCCGGGCGCCAUGCCUGCAGGUCGACUCUAGAAAACAUG”: the binding signal with PUM1 PUF domain R4-NRS was 2.58 log2 enrichment (interaction score); in the assay with PUM1 PUF domain R4-MPC, 3.15 log2 enrichment (interaction score); with PUM1 PUF domain R4-WST, 2.45 log2 enrichment (interaction score); with PUM1 PUF domain R4-PFF, 7.66 log2 enrichment (interaction score).
For “GGCUAGAACUAGUGGAUCCCCCGGCGCCCGGCGGCUCGAGCCCGGGUAAGUGAAAAUAGUCUGCAUGCCGCCGGGCGCCAUGCCUGCAGGUCGACUCUAGAAAACAUG”, the binding signal with PUM1 PUF domain R6-RWA is 4.28 log2 enrichment (interaction score).
“GGCUAGAACUAGUGGAUCCCCCGGCGCCCGGCGGCUCGAGCCCGGGUAAGUGUGAAUAGUCUGCAUGCCGCCGGGCGCCAUGCCUGCAGGUCGACUCUAGAAAACAUG”: the values for the binding signal with PUM1 PUF domain R5-PRH and with PUM1 PUF domain R5-GHL were 2.93 log2 enrichment (interaction score) and 2.8 log2 enrichment (interaction score), respectively.
Take “GGCUAGAACUAGUGGAUCCCCCGGCGCCCGGCGGCUCGAGCCCGGGUAAGUUUAAAUAGUCUGCAUGCCGCCGGGCGCCAUGCCUGCAGGUCGACUCUAGAAAACAUG”: the binding signal with PUM1 PUF domain R7-ERG was 4.23 log2 enrichment (interaction score).
In the case of “GGCUAGAACUAGUGGAUCCCCCGGCGCCCGGCGGCUCGAGCCCGGGUAAGUGUAAAAAGUCUGCAUGCCGCCGGGCGCCAUGCCUGCAGGUCGACUCUAGAAAACAUG”, in the assay with PUM1 PUF domain R2-LWH, the binding signal is 7.08 log2 enrichment (interaction score).
Take “GGCUAGAACUAGUGGAUCCCCCGGCGCCCGGCGGCUCGAGCCCGGGUAAGUGUAAAUUGUCUGCAUGCCGCCGGGCGCCAUGCCUGCAGGUCGACUCUAGAAAACAUG”: the binding signal is 0.4 log2 enrichment (interaction score) with PUM1 PUF domain R1-NSR and 3.16 log2 enrichment (interaction score) in the assay with PUM1 PUF domain R1-GMK.
Turning to “GGCUAGAACUAGUGGAUCCCCCGGCGCCCGGCGGCUCGAGCCCGGGUAAGUGUAAAUCGUCUGCAUGCCGCCGGGCGCCAUGCCUGCAGGUCGACUCUAGAAAACAUG”, in the assay with PUM1 PUF domain R1-NSR, the binding signal is 2.5 log2 enrichment (interaction score).
Take “GGCUAGAACUAGUGGAUCCCCCGGCGCCCGGCGGCUCGAGCCCGGGUAAGUGUAAAUGGUCUGCAUGCCGCCGGGCGCCAUGCCUGCAGGUCGACUCUAGAAAACAUG”: in the assay with PUM1 PUF domain R1-RTT, the binding signal is 3.14 log2 enrichment (interaction score).
Regarding “GGCUAGAACUAGUGGAUCCCCCGGCGCCCGGCGGCUCGAGCCCGGGUAAGCGUAAAUAGUCUGCAUGCCGCCGGGCGCCAUGCCUGCAGGUCGACUCUAGAAAACAUG”, the binding signal was 6.4 log2 enrichment (interaction score) with PUM1 PUF domain R8-RFW and 4.17 log2 enrichment (interaction score) with PUM1 PUF domain R8-QFK.
In the case of “GGCUAGAACUAGUGGAUCCCCCGGCGCCCGGCGGCUCGAGCCCGGGUAAGUGUAAAUAGUCUGCAUGCCGCCGGGCGCCAUGCCUGCAGGUCGACUCUAGAAAACAUG”, the binding signal with PUM1 PUF domain R3-MPR is 0.58 log2 enrichment (interaction score); with PUM1 PUF domain R5-PRH, 3.22 log2 enrichment (interaction score); in the assay with PUM1 PUF domain R6-RWA, 5.03 log2 enrichment (interaction score); in the assay with PUM1 PUF domain R8-RFW it was 4.68 log2 enrichment (interaction score); with PUM1 PUF domain R2-LWH it was 2.74 log2 enrichment (interaction score); in the assay with PUM1 PUF domain R5-GHL, 4.22 log2 enrichment (interaction score). Also, the values for the binding signal with PUM1 PUF domain R4-WST and in the assay with PUM1 PUF domain R4-PFF were 0.36 log2 enrichment (interaction score) and 5.26 log2 enrichment (interaction score), respectively.
For “GGCUAGAACUAGUGGAUCCCCCGGCGCCCGGCGGCUCGAGCCCGGGUAAGUGUUAAUAGUCUGCAUGCCGCCGGGCGCCAUGCCUGCAGGUCGACUCUAGAAAACAUG”, the binding signal was 3.48 log2 enrichment (interaction score) with PUM1 PUF domain R5-PRH, 1.55 log2 enrichment (interaction score) with PUM1 PUF domain R5-CKR and 3.73 log2 enrichment (interaction score) with PUM1 PUF domain R5-GHL.
Take “GGCUAGAACUAGUGGAUCCCCCGGCGCCCGGCGGCUCGAGCCCGGGUAAGUGUACAUAGUCUGCAUGCCGCCGGGCGCCAUGCCUGCAGGUCGACUCUAGAAAACAUG”: the binding signal with PUM1 PUF domain R4-VNC is 3.19 log2 enrichment (interaction score); with PUM1 PUF domain R4-PFF it was 3.52 log2 enrichment (interaction score).
